Measured values from the supplement of paper PMC11732987, “Enantioselective OTUD7B fragment discovery through chemoproteomics screening and high-throughput optimisation” (Communications Chemistry, 2025).
Values without a mark were called inactive.

What was measured:
Test in all cases: log2 ratio of Biotin-Ahx-Ub-VS probe labelling (fragment/DMSO); higher = less target engagement (more negative = stronger competition), active = hit call of the paper (q ≤ 0.05, log2 ratio ≤ -1)
Details in all cases: compound concentration: 200 uM; treatment time: 3 h
USP34 = USP34 (UniProt Q70CQ2)
Procedure, shortened: (§1)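 Labelled DUBs from HEK293T lysate were NeutrAvidin-enriched, digested with LysC and trypsin, and run by diaPASEF LC-MS/MS. Before that, each 495 µg sample in Tris/CHAPS/IGEPAL buffer with protease inhibitors was treated in triplicate with fragment at 200 µM or vehicle for 3 h, then with Biotin-Ahx-Ub-VS at 0.5 µM final for 1 h. Values are average log2 ratios of fragment over vehicle by unpaired t-test, based on global-median-normalised Spectronaut label-free quantities from proteins with ≥2 unique peptides.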

USP36 = target: T1, USP36 (UniProt Q9P275)
T1 sequence (whole entry): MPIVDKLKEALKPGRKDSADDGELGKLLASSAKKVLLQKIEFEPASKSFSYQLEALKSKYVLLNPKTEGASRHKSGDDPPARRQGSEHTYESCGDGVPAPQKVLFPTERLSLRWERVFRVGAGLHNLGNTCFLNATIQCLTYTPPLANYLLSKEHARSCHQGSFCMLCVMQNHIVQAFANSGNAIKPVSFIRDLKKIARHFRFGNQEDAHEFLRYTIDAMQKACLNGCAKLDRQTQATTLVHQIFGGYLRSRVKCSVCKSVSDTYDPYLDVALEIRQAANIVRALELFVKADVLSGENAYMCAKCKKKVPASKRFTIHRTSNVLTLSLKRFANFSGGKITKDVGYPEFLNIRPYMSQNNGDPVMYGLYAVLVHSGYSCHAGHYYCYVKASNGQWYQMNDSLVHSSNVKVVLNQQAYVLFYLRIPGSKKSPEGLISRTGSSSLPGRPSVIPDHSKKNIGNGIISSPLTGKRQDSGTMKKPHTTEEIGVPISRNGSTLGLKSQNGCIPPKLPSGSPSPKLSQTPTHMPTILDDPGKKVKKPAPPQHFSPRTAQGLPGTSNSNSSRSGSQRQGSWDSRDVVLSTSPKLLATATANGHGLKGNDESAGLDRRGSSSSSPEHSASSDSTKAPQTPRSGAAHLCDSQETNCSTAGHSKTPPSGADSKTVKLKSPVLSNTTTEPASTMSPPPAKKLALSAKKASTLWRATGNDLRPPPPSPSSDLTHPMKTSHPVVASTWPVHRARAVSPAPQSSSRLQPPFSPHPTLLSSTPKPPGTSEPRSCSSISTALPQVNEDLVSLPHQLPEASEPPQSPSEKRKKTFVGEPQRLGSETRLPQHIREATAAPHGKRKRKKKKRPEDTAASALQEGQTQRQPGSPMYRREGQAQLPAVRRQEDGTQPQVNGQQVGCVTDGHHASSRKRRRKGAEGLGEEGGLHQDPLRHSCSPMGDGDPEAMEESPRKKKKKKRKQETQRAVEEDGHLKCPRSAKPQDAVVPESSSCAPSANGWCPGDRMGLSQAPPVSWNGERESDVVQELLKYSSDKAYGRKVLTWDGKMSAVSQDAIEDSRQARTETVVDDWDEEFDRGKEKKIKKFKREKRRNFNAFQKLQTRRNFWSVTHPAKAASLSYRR
Procedure, shortened: as §1

USP38 = target: T2, USP38 (UniProt Q8NB14)
T2 sequence (whole entry): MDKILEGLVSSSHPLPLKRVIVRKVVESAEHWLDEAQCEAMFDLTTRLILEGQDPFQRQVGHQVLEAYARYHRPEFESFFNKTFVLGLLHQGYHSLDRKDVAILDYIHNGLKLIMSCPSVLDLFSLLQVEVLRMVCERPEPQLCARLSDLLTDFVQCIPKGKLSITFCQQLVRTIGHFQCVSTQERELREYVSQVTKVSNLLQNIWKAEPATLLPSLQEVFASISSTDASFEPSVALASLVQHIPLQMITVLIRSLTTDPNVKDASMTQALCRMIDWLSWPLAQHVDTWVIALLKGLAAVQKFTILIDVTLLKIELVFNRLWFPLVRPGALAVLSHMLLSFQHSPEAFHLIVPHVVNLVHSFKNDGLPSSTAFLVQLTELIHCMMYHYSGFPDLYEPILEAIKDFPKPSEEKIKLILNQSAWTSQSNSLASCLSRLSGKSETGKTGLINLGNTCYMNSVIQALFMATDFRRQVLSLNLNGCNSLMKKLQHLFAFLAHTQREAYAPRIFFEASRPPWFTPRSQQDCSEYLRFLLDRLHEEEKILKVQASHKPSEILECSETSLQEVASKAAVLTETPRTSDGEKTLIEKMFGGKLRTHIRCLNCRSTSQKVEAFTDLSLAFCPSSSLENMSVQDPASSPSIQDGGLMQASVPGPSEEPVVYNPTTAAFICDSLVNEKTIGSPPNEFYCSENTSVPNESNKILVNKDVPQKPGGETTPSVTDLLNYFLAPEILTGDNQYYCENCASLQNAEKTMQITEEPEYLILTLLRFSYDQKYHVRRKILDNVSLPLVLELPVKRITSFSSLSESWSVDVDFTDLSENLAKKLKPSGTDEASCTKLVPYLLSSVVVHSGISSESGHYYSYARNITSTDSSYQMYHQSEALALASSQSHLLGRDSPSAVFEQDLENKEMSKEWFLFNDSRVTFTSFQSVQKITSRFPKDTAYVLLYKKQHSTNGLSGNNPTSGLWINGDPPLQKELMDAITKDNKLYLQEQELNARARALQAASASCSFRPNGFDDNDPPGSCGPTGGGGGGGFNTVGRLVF
Procedure, shortened: as §1

USP39 = target: T3, USP39 (UniProt Q53GS9)
T3 sequence (whole entry): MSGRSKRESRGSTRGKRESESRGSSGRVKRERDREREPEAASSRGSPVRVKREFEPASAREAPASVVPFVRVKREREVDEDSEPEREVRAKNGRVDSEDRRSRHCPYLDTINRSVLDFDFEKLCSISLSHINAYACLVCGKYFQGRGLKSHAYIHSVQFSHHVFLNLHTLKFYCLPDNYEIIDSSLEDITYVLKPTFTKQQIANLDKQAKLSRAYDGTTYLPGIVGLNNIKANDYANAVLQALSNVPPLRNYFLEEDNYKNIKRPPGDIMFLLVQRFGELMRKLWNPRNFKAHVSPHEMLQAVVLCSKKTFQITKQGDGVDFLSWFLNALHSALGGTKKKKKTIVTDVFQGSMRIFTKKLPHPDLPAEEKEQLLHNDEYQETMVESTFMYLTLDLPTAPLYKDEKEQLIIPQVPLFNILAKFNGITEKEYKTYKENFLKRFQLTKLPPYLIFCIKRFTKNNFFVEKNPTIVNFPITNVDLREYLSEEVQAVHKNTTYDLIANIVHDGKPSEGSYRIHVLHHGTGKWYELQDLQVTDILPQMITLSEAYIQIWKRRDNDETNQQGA
Procedure, shortened: as §1

USP4 = target: T4, USP4 (UniProt Q13107)
T4 sequence (whole entry): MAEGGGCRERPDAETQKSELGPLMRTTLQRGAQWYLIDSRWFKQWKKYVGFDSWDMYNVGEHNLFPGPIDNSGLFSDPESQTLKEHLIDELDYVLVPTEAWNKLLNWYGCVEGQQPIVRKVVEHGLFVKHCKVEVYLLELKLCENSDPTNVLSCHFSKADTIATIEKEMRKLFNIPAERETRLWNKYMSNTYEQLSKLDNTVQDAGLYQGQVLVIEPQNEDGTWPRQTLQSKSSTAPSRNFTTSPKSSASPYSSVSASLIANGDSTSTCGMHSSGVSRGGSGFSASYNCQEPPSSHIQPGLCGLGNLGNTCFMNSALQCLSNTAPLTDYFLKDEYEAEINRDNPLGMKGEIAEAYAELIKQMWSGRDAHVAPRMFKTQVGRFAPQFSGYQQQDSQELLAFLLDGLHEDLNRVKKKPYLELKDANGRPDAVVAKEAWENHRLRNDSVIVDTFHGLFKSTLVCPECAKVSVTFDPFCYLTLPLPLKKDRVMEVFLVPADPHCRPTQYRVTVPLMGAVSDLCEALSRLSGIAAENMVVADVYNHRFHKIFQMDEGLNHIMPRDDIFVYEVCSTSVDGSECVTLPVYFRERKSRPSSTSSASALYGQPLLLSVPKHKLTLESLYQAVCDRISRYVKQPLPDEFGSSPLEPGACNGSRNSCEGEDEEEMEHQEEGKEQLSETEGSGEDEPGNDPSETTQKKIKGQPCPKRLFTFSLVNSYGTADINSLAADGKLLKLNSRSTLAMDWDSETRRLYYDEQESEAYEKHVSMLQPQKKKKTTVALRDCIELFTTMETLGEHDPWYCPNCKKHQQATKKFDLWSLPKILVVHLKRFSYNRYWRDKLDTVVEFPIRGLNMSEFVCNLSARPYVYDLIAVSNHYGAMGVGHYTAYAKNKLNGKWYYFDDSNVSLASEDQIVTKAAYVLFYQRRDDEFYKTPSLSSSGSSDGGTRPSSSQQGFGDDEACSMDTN
Procedure, shortened: as §1

Chain of USP34 (Q70CQ2 whole entry, the tested form may be a part): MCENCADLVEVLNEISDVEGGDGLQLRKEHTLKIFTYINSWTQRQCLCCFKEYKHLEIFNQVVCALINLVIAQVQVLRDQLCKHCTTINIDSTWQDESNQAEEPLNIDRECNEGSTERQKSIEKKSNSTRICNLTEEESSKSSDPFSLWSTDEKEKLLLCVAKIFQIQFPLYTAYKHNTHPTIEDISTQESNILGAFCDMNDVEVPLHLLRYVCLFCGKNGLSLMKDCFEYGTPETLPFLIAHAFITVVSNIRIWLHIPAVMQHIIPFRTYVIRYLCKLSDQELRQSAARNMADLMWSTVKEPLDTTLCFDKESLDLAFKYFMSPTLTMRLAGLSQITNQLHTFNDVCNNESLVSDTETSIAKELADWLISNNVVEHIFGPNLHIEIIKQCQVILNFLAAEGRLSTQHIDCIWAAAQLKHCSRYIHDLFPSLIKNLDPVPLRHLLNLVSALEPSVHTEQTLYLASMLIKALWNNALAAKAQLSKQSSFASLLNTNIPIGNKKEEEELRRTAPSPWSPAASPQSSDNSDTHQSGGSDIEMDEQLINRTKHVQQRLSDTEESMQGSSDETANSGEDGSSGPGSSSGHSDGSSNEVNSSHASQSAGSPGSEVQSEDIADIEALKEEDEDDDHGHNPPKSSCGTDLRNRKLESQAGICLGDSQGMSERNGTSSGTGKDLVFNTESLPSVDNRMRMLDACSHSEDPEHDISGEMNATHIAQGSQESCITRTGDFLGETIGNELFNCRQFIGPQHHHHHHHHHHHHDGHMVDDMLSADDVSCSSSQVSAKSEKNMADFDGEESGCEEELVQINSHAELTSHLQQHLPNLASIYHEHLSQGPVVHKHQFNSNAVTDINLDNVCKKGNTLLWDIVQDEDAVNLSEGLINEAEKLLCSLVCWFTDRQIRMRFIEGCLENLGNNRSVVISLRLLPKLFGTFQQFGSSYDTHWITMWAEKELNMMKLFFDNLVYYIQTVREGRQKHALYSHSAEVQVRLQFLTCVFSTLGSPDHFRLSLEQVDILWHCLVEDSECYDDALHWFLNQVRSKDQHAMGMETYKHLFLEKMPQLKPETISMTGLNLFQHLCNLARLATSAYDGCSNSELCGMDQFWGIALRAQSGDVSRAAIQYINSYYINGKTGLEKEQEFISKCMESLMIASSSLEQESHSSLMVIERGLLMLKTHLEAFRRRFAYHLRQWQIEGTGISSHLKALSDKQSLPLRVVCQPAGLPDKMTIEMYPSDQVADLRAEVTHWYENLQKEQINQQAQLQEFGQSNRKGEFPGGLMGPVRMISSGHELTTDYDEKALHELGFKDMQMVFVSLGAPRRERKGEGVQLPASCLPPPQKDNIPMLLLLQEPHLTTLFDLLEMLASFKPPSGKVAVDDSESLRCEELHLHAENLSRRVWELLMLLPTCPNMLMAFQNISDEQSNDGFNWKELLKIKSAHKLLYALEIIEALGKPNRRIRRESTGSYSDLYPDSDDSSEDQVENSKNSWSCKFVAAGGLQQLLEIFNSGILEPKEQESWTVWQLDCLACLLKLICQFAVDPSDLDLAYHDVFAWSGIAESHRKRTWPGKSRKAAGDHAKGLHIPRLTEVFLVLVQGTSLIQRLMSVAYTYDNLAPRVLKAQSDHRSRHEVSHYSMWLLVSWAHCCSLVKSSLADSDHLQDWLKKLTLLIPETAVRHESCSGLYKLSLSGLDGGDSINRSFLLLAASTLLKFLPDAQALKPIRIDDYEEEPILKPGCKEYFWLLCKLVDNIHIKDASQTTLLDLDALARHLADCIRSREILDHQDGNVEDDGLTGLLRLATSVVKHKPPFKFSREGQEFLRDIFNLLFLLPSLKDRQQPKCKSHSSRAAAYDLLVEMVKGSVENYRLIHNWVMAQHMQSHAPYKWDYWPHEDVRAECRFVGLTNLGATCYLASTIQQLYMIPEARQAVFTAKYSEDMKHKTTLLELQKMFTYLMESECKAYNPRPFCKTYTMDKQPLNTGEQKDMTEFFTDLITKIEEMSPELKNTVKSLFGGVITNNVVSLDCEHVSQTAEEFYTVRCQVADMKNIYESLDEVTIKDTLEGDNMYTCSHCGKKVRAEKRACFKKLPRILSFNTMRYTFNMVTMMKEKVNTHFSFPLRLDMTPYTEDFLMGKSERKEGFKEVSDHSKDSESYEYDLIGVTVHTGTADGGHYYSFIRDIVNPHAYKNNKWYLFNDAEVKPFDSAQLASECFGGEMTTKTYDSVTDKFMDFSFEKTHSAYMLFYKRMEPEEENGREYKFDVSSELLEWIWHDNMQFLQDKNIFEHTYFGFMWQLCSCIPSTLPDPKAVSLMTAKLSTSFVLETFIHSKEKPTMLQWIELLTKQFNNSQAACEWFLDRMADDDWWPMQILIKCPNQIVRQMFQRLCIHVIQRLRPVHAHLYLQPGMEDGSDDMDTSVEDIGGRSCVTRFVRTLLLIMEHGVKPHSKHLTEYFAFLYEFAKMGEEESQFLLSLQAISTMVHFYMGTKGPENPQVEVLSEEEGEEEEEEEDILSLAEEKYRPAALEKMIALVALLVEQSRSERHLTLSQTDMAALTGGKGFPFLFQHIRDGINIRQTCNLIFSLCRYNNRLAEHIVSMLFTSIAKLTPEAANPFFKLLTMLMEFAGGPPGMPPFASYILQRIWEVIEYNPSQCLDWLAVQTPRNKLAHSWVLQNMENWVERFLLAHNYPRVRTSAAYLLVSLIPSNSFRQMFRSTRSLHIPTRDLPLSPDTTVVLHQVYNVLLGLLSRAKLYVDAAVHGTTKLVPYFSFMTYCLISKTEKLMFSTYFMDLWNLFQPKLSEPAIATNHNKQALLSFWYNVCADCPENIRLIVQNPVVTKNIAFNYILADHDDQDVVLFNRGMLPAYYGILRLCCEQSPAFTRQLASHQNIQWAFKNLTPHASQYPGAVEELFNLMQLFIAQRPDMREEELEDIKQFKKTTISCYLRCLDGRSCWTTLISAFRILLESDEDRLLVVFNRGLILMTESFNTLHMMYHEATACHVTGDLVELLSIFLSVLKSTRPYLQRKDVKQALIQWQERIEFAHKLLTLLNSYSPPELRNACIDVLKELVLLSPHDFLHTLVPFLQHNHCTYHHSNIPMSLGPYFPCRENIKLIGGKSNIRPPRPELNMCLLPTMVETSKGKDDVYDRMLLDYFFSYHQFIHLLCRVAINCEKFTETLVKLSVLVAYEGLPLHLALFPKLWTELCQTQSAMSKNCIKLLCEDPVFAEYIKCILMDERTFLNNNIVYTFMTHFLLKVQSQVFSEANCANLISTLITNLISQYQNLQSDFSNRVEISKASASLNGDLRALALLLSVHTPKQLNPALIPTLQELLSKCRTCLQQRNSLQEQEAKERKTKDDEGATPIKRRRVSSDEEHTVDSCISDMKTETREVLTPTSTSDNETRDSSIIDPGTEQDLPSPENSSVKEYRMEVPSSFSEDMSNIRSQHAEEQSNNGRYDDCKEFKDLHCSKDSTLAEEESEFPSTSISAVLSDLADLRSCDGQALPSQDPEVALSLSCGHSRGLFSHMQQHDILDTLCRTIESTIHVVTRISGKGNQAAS

O=C(CCl)N1CC=C(c2c[nH]c3ccccc23)CC1
log2 ratio of Biotin-Ahx-Ub-VS probe labelling (USP34): -0.9 | log2 ratio of Biotin-Ahx-Ub-VS probe labelling (USP36): 0.0858 | log2 ratio of Biotin-Ahx-Ub-VS probe labelling (USP38): -0.476 | log2 ratio of Biotin-Ahx-Ub-VS probe labelling (USP39): 0.536 | log2 ratio of Biotin-Ahx-Ub-VS probe labelling (USP4): -1.2 (active)
